Experimental findings from PubChem BioAssay (NCATS) are described below.

Experiment [1] in a line: qHTS Assay for Identification of Small Molecule Agonists for NFkB Signaling Pathway. (AID 624478).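 Note: compounds tested together with TNF alpha at its EC50 of 10 pM; 0% is about no effect.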 The procedure, abridged:
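Read-out: 460/530 nm emission at 405 nm excitation after 2 h LiveBLAzer loading; ME-180 NFkB-bla reporter cells exposed 5 h at 37 C to compounds with 10 pM TNF alpha final.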
For orientation: qHTS replaces the single test concentration by a dilution series.

A short description of experiment [2]: Cell Proliferation Assay against the TMD8 Cell Line (AID 651645).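 Note: cells exposed to compound for 48 h before reading.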 To be noted: TMD8 DLBCL cell line proliferation/viability; at 46.1 µM (top of the series) unless noted. The procedure, abridged:
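Viability by CellTiter-Glo after 48 h compound exposure of 500 log-phase TMD8 cells per well (RPMI, 5% FBS). Percent activity scaled between DMSO (100%) and 9.2 uM final bortezomib (0%).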

Experiment [3] in a line: Cell Proliferation Assay against the HBL1 Cell Line (AID 651646).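 Note: cells exposed to compound for 48 h before reading.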 To be noted: HBL1 DLBCL cells; at 46.1 µM (top of the series) unless noted. The procedure, abridged:
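After a 48 h incubation of 500 HBL1 cells/well in phenol red-free RPMI plus 5% FBS, relative luciferase units from CellTiter-Glo gave percent activity against DMSO and 9.2 uM bortezomib (final) controls.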

Experiment [4] can be described thus: Cell Proliferation Assay against the TMD8 Cell Line (Caspase readout at 16 hrs) (AID 651712). Note: potency is the fitted concentration of half-maximal effect. The method, boiled down: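 16 h, 37 °C, TMD8 (500 cells/well), RPMI/5% FBS no phenol red; Caspase-Glo 3/7, 15 min RT, luminescence; %act: DMSO 0, bortezomib 9.2 uM final 100.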
Experiment [5] can be described thus: Cell Proliferation Assay against the TMD8 Cell Line (Caspase readout at 8 hrs) (AID 651713).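 Note: 0% = DMSO and 100% = 9.2 µM bortezomib caspase signal.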 The procedure, abridged: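 Apoptosis readout: caspase 3/7 luminescence (Caspase-Glo), 15 min RT. Cells: TMD8, 500/well, RPMI + 5% FBS, no phenol red. Exposure 8 h, 37C. % activity vs DMSO = 0, bortezomib 9.2 uM final = 100.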
In experiment [6] the target is Tyrosine-protein kinase Yes (Homo sapiens) (UniProt P07947). Briefly: qHTS for small molecule inhibitors of Yes1 kinase: Primary Screen (AID 686947). Note: nearly all actives have a fitted effect of over 60% in size. Note: potency is the fitted concentration of half-maximal effect. The procedure, abridged:
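In this qHTS format, inhibition is expressed relative to DMSO controls with enzyme (maximum) and without enzyme (minimum). The 60 min room-temperature reaction uses 0.1 mM ATP, with ADP detected by luminescence.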

Experiment [7] in a line: qHTS for small molecule inhibitors of Yes1 kinase: Counter Assay (AID 686950).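 Note: no kinase present so only ADP-Glo detection of a fixed ADP amount is tested; luminescence from ADP-Glo reporting ADP in a fixed ATP and ADP mixture; 0% = DMSO wells with ATP plus ADP and -100% = ATP-only wells without ADP.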 The procedure, abridged: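 Measuring interference with ADP-Glo, the assay ran 60 min at room temperature on an ATP/ADP mix lacking enzyme. Values were normalized to ATP-plus-ADP (maximum) and ATP-only (minimum) DMSO controls.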
A short description of experiment [8]: qHTS assay for small molecule agonists of the antioxidant response element (ARE) signaling pathway (AID 651741; active = well fitted activation curve with a large enough effect in the signal ratio; the % refers to the signal ratio; note: % of control where 0% means no effect). The method, boiled down: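 Beta-lactamase reporter expression driven by the antioxidant response element in HepG2 cells was detected by fluorescence with LiveBLAzer B/G FRET substrate (2 h, room temperature) following 16 h compound treatment at 37 C.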

Experiment [9] can be described thus: qHTS assay for small molecule activators of the p53 signaling pathway (AID 651743; active = well fitted activation curve with a large enough effect in the signal ratio, not every such curve was filed as active; the % refers to the signal ratio; note: % of control where 0% means no effect). The conditions noted are these: HCT-116 p53RE-bla, beta-lactamase FRET ratio, 16 h; activation: stronger effect = higher value. The method, boiled down: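 Here HCT-116 cells with an integrated p53-responsive beta-lactamase gene were incubated with compounds (16 hours, 37 C) after a 5-hour plating period; beta-lactamase activity was detected as fluorescence intensity via B/G FRET substrate.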

Experiment [10] in a line: qHTS assay for small molecule activators of the nuclear factor-kappa B (NF-kB) signaling pathway (AID 651749; active = well fitted activation curve with a large enough effect in the signal ratio; the % refers to the signal ratio; note: % of control where 0% means no effect). To be noted: NF-kB-bla ME-180 cells, beta-lactamase FRET ratio, 16 h; stronger effect = higher value. The method, boiled down: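 Beta-lactamase reporter expression, controlled by NF-kB response elements in ME-180 cells, was quantified fluorometrically via FRET disruption; cells at 2,000/well had been incubated with 23 nL test compound for 16 hr.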

In experiment [11] the target is Tumor necrosis factor (Homo sapiens) (UniProt P01375). Briefly: qHTS assay to identify small molecules that stimulate Tumor Necrosis Factor-alpha (TNF-alpha) secretion (AID 651757; active = well fitted curve in the direction sought with a large enough effect in the signal ratio; the % refers to the signal ratio; note: 0% is about no effect). The method, boiled down:
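THP-1 cells, 3000/well; compound 17 hrs, 37 C; add cryptate/XL665 anti-TNF-alpha antibody pair; 3 hr RT; TR-FRET (HTRF) read of secreted TNF-alpha. Quantitative HTS format.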

For experiment [12], the target named is Peroxisome proliferator-activated receptor alpha (Homo sapiens) (UniProt Q07869). Briefly: qHTS assay for small molecule agonists of the peroxisome proliferator-activated receptor alpha (PPARalpha) signaling pathway (AID 651778). Note: % of control where 0% means no effect. The conditions noted are these: PathHunter PPARalpha complementation, chemiluminescence, 6 h; stronger effect = higher value. The procedure, abridged:
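Cells plated at 2,000/well and held overnight at 37 C, 5% CO2, then compound added by pin tool for 6 hr; after PathHunter detection reagent and 60 min at room temperature, chemiluminescence from enzyme complementation was read.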

In experiment [13] the target is Nuclear receptor ROR-gamma (Homo sapiens) (UniProt P51449). Briefly: qHTS assay for small molecule antagonists of the retinoid-related orphan receptor gamma (ROR-gamma) signaling pathway (AID 651802).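 Note: CHO cells with doxycycline-induced ROR-gamma expression; luciferase reporter luminescence driven by ROR response element; % is set by controls: 0 for no effect and ±100 for the full control effect; nearly all actives have a fitted effect of over 60% in size.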 The method, boiled down: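 Luciferase read-out: ONE-Glo luminescence after 30 min at room temperature, following 16hr doxycycline induction at 37C, 5% CO2 of CHO cells with TET-inducible ROR and RORE-LUC reporter; decreased luminescence = reduced reporter activity.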
Chain of Nuclear receptor ROR-gamma (Homo sapiens) (P51449 whole entry, looked up): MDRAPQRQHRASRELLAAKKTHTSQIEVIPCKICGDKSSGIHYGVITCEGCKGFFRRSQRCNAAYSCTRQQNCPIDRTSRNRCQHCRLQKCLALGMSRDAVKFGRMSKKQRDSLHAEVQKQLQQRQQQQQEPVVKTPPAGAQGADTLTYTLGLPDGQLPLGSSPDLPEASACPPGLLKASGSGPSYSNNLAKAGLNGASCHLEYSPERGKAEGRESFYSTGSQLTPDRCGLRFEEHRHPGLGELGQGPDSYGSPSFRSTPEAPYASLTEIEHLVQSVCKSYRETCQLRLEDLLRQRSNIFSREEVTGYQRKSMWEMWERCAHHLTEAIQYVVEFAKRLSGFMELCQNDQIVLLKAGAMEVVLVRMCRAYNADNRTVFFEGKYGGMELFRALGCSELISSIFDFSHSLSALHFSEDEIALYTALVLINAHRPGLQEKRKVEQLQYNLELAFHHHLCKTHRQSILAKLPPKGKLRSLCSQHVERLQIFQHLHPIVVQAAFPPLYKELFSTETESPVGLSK

For experiment [14], the target named is Arylsulfatase A (Homo sapiens) (UniProt P15289). Briefly: qHTS screen for enhancers of Arylsulfatase A (ASA1): LOPAC Validation Assay (AID 720538). Note: 0% is about no effect. The conditions noted are these: outcome: dose series up to 57.5 µM. The method, boiled down:
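Enhancer assay in patient-derived MLD fibroblasts carrying ASA-I179S: 48 h compound exposure at 37 C, then 14 h room-temperature pNCS turnover (0.5 mM final) in lysis buffer. Read by fluorescence at 525/598 nm after NaOH stop.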

A short description of experiment [15]: qHTS for compounds that reverse cellular toxicity of Amyloid beta (A-beta) peptide in yeast: LOPAC Validation Assay (AID 720559).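 Note: plate controls were DMSO for no effect and equimolar ferric chloride plus clioquinol rescue for full effect.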 The method, boiled down:
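Rescue of A-beta toxicity was scored as yeast growth by 600 nm absorbance after 48 hr at 30 C with compound. Normalization used DMSO (negative) and equimolar ferric chloride plus clioquinol (positive).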

The nature of experiment [16]: qHTS for Activators of Parkin Expression: LOPAC Validation Assay (NLuc Reporter) (AID 720572;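 note: 0% = DMSO and 100% = positive control compound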). The procedure, abridged: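 Cells harboring the Parkin-promoter coincidence reporter were treated for 24 h at seven concentrations. NLuc output was measured sequentially after the FLuc channel and scaled between DMSO and positive control values.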

SMILES strings stand for the structures. Several values for one entry are separate records, joined by “and”; a condition that tells them apart may be missing. Equal values may be shown once. Results filed as inconclusive are left out. Activity calls are given as the source filed them. Unless noted, calls come from the whole dose curve; as a rule, active = well fitted curve in the direction sought with a large enough effect; inconclusive = small, poorly fitted or top-dose-only effect, or another doubt; inactive = no such curve, though single readings can be large; an effect the other way counts as inactive or inconclusive.

Chain of Tyrosine-protein kinase Yes (Homo sapiens) (P07947 whole entry, looked up): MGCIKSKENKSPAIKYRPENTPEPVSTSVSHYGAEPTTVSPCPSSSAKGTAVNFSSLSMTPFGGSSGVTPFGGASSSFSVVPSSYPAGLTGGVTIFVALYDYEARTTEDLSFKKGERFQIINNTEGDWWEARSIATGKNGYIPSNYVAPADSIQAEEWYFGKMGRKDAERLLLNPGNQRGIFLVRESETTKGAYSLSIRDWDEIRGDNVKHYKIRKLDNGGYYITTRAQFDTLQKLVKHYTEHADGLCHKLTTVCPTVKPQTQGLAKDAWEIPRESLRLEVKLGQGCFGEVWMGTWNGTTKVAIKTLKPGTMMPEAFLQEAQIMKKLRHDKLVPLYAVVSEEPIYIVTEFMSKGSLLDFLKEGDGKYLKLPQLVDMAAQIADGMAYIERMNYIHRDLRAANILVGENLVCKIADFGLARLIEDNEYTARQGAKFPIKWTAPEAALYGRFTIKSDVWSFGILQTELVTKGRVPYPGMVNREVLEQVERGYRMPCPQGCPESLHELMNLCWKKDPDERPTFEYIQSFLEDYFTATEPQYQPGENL
Chain of Peroxisome proliferator-activated receptor alpha (Homo sapiens) (Q07869 whole entry, looked up): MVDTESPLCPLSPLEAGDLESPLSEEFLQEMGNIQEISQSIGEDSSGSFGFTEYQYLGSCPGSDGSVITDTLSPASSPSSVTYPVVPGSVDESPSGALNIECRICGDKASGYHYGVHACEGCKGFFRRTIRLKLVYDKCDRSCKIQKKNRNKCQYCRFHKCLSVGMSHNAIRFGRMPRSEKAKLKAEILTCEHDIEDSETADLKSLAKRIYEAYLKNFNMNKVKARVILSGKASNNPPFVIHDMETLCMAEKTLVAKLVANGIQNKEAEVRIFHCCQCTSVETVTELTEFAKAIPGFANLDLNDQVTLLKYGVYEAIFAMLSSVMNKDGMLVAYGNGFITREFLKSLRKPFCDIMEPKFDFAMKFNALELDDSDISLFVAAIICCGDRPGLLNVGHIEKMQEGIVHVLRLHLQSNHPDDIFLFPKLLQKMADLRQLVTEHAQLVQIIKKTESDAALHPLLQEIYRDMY
Chain of Tumor necrosis factor (Homo sapiens) (P01375 whole entry, looked up): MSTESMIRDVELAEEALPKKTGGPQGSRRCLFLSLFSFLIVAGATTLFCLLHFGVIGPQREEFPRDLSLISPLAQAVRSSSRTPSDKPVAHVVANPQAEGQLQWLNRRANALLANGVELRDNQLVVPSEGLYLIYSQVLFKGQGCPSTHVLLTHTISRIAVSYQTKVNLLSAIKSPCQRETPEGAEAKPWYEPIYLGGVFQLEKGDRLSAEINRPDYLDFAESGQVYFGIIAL
Chain of Arylsulfatase A (Homo sapiens) (P15289 whole entry, looked up): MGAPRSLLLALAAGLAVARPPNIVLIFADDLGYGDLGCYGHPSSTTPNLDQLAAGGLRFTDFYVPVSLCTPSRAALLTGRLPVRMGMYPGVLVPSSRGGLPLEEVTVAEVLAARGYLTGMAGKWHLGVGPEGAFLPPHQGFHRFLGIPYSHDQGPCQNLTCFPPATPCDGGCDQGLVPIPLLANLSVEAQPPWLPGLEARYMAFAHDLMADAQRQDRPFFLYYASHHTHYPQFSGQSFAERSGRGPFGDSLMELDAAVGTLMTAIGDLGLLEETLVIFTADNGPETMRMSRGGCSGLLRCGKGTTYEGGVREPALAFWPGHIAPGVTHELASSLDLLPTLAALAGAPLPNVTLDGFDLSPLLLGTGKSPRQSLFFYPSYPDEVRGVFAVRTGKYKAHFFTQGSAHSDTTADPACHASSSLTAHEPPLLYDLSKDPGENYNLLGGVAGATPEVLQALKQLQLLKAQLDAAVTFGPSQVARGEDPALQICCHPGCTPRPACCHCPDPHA

With `C[C@]1(c2nc3c(C(N)=O)cccc3[nH]2)CCCN1`, the compound was called inactive in experiment [1] and in experiment [7]. The viability (% of control) in experiment [2] was 57.1%. In addition, the viability, percent of control in [3] turned out to be 89.5%. In addition, the Potency entry in experiment [4], in experiment [5] and in experiment [6] was “inactive” in each case.
`Cc1cccc(-c2nn(C(=S)Nc3ccccc3)cc2-c2ccnc3ccccc23)n1`: the result in experiment [1] and in experiment [7] was inactive. Further, the viability (% of control) in experiment [2] was 60.3%. Moreover, the viability, percent of control in experiment [3] was 94.2%. For the same compound, the Potency entry in experiment [5] is “inactive”. Also, the Potency in experiment [6] is 2.44 µM (active).
`Cc1c(CCOc2ccc(C(=O)O)cc2)c2cc(Cl)ccc2n1C(c1ccccc1)c1ccccc1`: the result in [1] and in experiment [7] was inactive. In experiment [2], the viability (% of control) was 79.3%. For the same compound, the viability, percent of control in [3] amounted to 34.4%. In addition, the Potency result in [4] and in [5] was “inactive” throughout.
As for `CCC(C)(C)C(=O)O[C@H]1C[C@@H](C)C=C2C=C[C@H](C)[C@H](CC[C@@H]3C[C@@H](O)CC(=O)O3)[C@H]21`, the viability (% of control) in [2] is 80.7% [at 15.4 µM]. In [3], the viability, percent of control worked out at 94.3% [at 15.4 µM]. Moreover, the Potency entry in [4] and in experiment [6] was “inactive” in each case. Also, the call in [7] was inactive.
`C/C(=C\C(=O)Nc1ccccc1C(=O)O)c1ccc2ccccc2c1`: the result in [1] and in [7] was inactive. Further, the viability (% of control) in experiment [2] was 53.7%. In experiment [3], the viability, percent of control came to 70.3%. The Potency result in experiment [5] and in experiment [6] was “inactive” throughout.
For `NC(=O)c1cnccn1`, the Potency entry in experiment [8] and in [16] was “inactive” throughout. Besides, the activation is 0.545% (inactive) and -2.21% (inactive) in experiment [9]; -0.539% (inactive) and -2.05% (inactive) in experiment [10]. In addition, the compound was classed as inactive in experiment [11], in experiment [13], in experiment [14] and in experiment [15]. Moreover, the max response in experiment [12] is -0.88% (inactive) and -1.97% (inactive).
For the compound `CCOc1cc(N2CCC(O)CC2)ccc1Nc1ncc2c(n1)N(C)c1ccccc1C(=O)N2C`, the outcome in experiment [1] and in experiment [7] was inactive. The viability (% of control) in experiment [2] is 2.87%. Also, the viability, percent of control in experiment [3] stood at 29%. The Potency in experiment [4] is 20.9 µM (active). Further, the Potency result in experiment [6] was “inactive”.
On to `CN(C)c1ccc(C2Nc3ccc4ccccc4c3C3=C2C(=O)CC(C)(C)C3)cc1Br` (stereo unspecified), for which the compound was called inactive in experiment [1] and in [7]. In addition, the viability (% of control) in experiment [2] was 64.8%. For the same compound, in [3], the viability, percent of control worked out at 69.1%. Also, the Potency result in [4], in experiment [5] and in [6] was “inactive” throughout.
In the case of `Cc1cc(SCc2sc(-c3ccc(C(F)(F)F)cc3)nc2C)ccc1OCC(=O)O`, the compound was classed as inactive in [1] and in experiment [7]. The viability (% of control) in experiment [2] is 88.2%. The viability, percent of control in experiment [3] was found to be 114%. For the same compound, the Potency entry in experiment [5] and in experiment [6] was “inactive” in each case.
For the compound `c1ccc(-c2nn3c(c2-c2ccnc4cc(OCCN5CCOCC5)ccc24)CCC3)nc1`, the call in [1] and in [7] was inactive. In addition, in experiment [2], the viability (% of control) turned out to be 41.4%. For the same compound, the viability, percent of control in [3] is 77.9%. For the same compound, in experiment [5], the Potency result was “inactive”. Also, the Potency in experiment [6] is 8.67 µM (active).
Take `CCCn1c(=O)c2[nH]c(C34CC5CC3C[C@@H](C5)C4)nc2n(CCC)c1=O`: the compound was called inactive in [1] and in experiment [7]. Moreover, the viability (% of control) in experiment [2] worked out at 30.5%. Further, in experiment [3], the viability, percent of control was 60.2%. In addition, in experiment [4], the Potency was 18.7 µM (active). Moreover, the Potency result in experiment [5] and in [6] was “inactive” each time.
